The values that follow come from PubChem BioAssay (Tox21).

A short description of experiment [1]: qHTS assay to identify aromatase inhibitors - cell viability counter screen (AID 743084;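 also: cells stimulated with testosterone during compound exposure; nearly all actives have a fitted effect of over 55% in size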; also: potency is read from the fitted curve at half-maximal effect). (In general: Quantitative high-throughput screening tests each substance at several concentrations.)
Experiment [2] has as its target Aryl hydrocarbon receptor (Homo sapiens) (UniProt P35869). The experiment in a line: qHTS assay to identify small molecule that activate the aryl hydrocarbon receptor (AhR) signaling pathway (AID 743085). Also: nearly all actives have a fitted effect of over 15% in size. Also: potency is read from the fitted curve at half-maximal effect.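 As to activation: HG2L7.5c1 human HepG2 liver cells with stably integrated DRE-driven firefly reporter; series mostly up to about 70 µM.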 The method, boiled down:
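Measured in HG2L7.5c1 cells: CellTiter-Fluor signal (30 min incubation, 37C) for viability, then luciferase luminescence (30 min, room temperature). Compound contact time was 24 h at 37C, following a 5 h pre-incubation.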

Experiment [3] is described as follows: qHTS assay to identify small molecule that activate the aryl hydrocarbon receptor (AhR) signaling pathway - cell viability counter screen (AID 743086). Also: nearly all actives have a fitted effect of over 45% in size. Also: potency is read from the fitted curve at half-maximal effect. The method, boiled down:
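HepG2-AhR-luc (HG2L7.5c1) cells, 4000/well, treated 24 h at 37 C with compound; viability measured as CellTiter-Fluor fluorescence after 30 min in the same wells as the luciferase read.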

A short description of experiment [4]: qHTS assay for small molecule agonists of the antioxidant response element (ARE) signaling pathway - cell viability counter screen (AID 743203; calls by dose curve; also: nearly all actives have a fitted effect of over 55% in size; also: potency is read from the fitted curve at half-maximal effect). The method, boiled down:
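Cells (ARE-bla HepG2, 2,000/well) receive DMSO-dissolved compounds after a 5 hrs rest. Plates incubate 16 hrs at 37C/5% CO2. CellTiter-Glo luminescence is then recorded after 30 min at room temperature.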

Experiment [5] can be described thus: qHTS assay for small molecule activators of the heat shock response signaling pathway - cell viability counter screen (AID 743209). Also: nearly all actives have a fitted effect of over 50% in size. Also: potency is read from the fitted curve at half-maximal effect. The method, boiled down: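 Quantitative HTS format, Tox21 10K library. HeLa cells carrying an HSE-driven beta-lactamase reporter were treated 5 h at 37 C, then assessed for viability by CellTiter-Glo luminescence.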
A short description of experiment [6]: qHTS assay to identify small molecule antagonists of the peroxisome proliferator-activated receptor gamma (PPARg) signaling pathway - cell viability counter screen (AID 743194). Also: nearly all actives have a fitted effect of over 55% in size. Also: potency is read from the fitted curve at half-maximal effect. The conditions noted are these: Potency: co-treated with 50 nM rosiglitazone. In outline: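 Cytotoxicity counter screen in PPARg-bla HEK293H cells, same wells as reporter assay. Compounds plus 50 nM rosiglitazone (final) for 17 h at 37 C, then viability read by CellTiter-Glo luminescence.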

Experiment [7] in a line: qHTS assay for small molecule agonists of the antioxidant response element (ARE) signaling pathway (AID 743202; active = well fitted activation curve with a large enough effect in the signal ratio in the repeat runs, not every such curve was filed as active; the % refers to the signal ratio; also: potency is read from the fitted curve at half-maximal effect). The method, boiled down: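 Agonist mode reporter screen: HepG2 cells with ARE-controlled beta-lactamase are incubated with test compounds for 16 h at 37 C, and beta-lactamase activity is measured as fluorescence of cleaved B/G FRET substrate.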
Experiment [8] is described as follows: qHTS assay for small molecule activators of the heat shock response signaling pathway (AID 743210; active = well fitted activation curve with a large enough effect in the signal ratio in the repeat runs, with a control signal flat, not every such curve was filed as active; the % refers to the signal ratio; also: series mostly up to about 63 µM). The method, boiled down: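 Quantitative high-throughput format using an engineered HeLa line in which heat shock response elements drive beta-lactamase; after 5 h with compound, cells received a B/G FRET substrate and fluorescence was read.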
Experiment [9] concerns the target Peroxisome proliferator-activated receptor gamma (Homo sapiens) (UniProt P37231). As to the kind of experiment: qHTS assay to identify small molecule agonists of the peroxisome proliferator-activated receptor gamma (PPARg) signaling pathway (AID 743094; active = well fitted activation curve with a large enough effect in the signal ratio in the repeat runs, not every such curve was filed as active; the % refers to the signal ratio). The method, boiled down:
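Stably transfected HEK293H cells (GeneBLAzer PPARg UAS-bla) were incubated with test substances for 17 h at 37C after a 5 h pre-incubation; beta-lactamase activity was then detected by FRET substrate fluorescence.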

For experiment [10] the target is unchanged. The experiment in a line: qHTS assay to identify small molecule antagonists of the peroxisome proliferator-activated receptor gamma (PPARg) signaling pathway (AID 743191; calls by dose curve; also: series mostly up to about 63 µM; nearly all actives have a fitted effect of over 30% in size). In outline: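 GeneBLAzer PPARg UAS-bla HEK293H cells, 5 h post-plating, exposed to compounds 17 h at 37C. LiveBLAzer B/G FRET substrate added for 1 h at room temperature; beta-lactamase reporter read by fluorescence intensity.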

Values joined by “and” are separate entries in the source; they are usually repeats but may differ in a detail not shown here. Equal values may be shown once. Records with an inconclusive call do not appear. Some structures have more than one record in an assay (separate samples or runs), and their calls can disagree. Active and inactive are the calls of the source. Unless noted, calls follow the shape of the dose curve; as a rule, active = well fitted curve in the direction sought with a large enough effect in the repeat runs; inconclusive = weak or mixed curves; inactive = no such curve, though single readings can be large; an effect the other way counts as inactive or inconclusive.

Peroxisome proliferator-activated receptor gamma (Homo sapiens), sequence (P37231 whole entry, looked up): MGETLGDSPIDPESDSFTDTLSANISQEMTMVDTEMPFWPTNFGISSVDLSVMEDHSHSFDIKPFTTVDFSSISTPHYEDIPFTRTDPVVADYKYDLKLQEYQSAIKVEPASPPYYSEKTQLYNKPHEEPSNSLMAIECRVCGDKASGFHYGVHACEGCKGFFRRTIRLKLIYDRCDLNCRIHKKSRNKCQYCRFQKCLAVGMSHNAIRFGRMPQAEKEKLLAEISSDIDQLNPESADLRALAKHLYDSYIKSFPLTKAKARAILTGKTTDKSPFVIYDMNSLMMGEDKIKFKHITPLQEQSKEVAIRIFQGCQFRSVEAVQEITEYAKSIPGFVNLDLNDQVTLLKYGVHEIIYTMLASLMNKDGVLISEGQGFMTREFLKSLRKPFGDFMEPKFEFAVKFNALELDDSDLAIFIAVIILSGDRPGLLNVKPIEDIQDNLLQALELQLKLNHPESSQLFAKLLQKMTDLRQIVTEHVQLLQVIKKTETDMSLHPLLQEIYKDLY
Aryl hydrocarbon receptor (Homo sapiens), sequence (P35869 whole entry, looked up): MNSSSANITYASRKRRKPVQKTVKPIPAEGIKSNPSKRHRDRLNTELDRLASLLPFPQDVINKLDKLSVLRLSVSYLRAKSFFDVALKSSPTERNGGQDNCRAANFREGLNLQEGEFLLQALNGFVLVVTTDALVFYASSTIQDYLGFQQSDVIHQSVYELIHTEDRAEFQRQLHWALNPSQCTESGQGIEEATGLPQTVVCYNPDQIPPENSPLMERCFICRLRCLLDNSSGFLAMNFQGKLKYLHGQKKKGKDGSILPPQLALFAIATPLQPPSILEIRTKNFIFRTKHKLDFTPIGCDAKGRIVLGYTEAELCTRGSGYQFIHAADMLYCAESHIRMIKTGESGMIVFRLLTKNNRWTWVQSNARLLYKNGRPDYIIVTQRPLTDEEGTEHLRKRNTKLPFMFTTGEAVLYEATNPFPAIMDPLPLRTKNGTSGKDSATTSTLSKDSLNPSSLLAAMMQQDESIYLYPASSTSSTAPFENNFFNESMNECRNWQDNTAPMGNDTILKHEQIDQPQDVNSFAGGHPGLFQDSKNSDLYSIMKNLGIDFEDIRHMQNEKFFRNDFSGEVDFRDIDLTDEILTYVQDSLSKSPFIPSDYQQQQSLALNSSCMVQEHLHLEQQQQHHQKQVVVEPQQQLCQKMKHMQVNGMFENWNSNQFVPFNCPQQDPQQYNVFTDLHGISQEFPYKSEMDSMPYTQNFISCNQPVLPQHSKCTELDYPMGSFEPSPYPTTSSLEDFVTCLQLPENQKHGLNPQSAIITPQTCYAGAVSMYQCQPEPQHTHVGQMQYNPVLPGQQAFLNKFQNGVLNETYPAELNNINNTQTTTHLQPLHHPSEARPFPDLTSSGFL

`CCCCNC(=O)OCC#CI`: the Potency in [1] was 6.08 µM (active) and 17.2 µM (active); in experiment [4], 21.7 µM (active). Moreover, the Potency entry in experiment [2], in experiment [3] and in experiment [5] was “inactive” in each case.
On to `O=C(CCl)CCl`, for which the Potency is 15.4 µM (active) in experiment [1]; 21.9 µM (active) in experiment [6]; 14.2 µM (active) in experiment [7]; 19.3 µM (active) in experiment [4]; “inactive and 12.3 µM (active)” in experiment [5]. Also, the Potency entry in experiment [2], in experiment [3] and in experiment [8] was “inactive” throughout.
Regarding `CN(C)c1ccc(N=O)cc1`, the Potency is 6.13 µM (active) and 15.4 µM (active) in experiment [1]; 21.8 µM (active) and 21.7 µM (active) in [2]; 61.3 µM (active) and 68.6 µM (active) in experiment [3]; 49.1 µM (active) and 34.7 µM (active) in experiment [6]; “inactive and 54.5 µM (active)” in experiment [4]; 3.9 µM (active) and 5.49 µM (active) in experiment [5].
On to `O=C1CC[C@@]2(O)[C@H]3Cc4ccc(O)c5c4[C@@]2(CCN3CC2CC2)[C@H]1O5`, for which the Potency entry in [1], in [2], in [3], in [6], in experiment [4] and in [5] was “inactive” in each case.
For the compound `C[N+](C)(C)CCOC(=O)C(O)(c1ccccc1)c1ccccc1`, the Potency entry in [1], in [2], in experiment [3], in experiment [6], in experiment [4] and in experiment [5] was “inactive” in each case. The Potency entry in experiment [8] was “inactive”.
`C=CCc1ccccc1O`: the Potency entry in experiment [1], in [2], in [3], in experiment [6], in experiment [4] and in experiment [5] was “inactive” in each case. For the same compound, the Potency result in [8] is “inactive”.
On to `O=C(O)c1cc(I)cc(I)c1I`, for which the Potency entry in experiment [1], in experiment [2], in experiment [3], in experiment [6], in experiment [4] and in experiment [5] was “inactive” throughout. Further, the Potency result in experiment [8] is “inactive”.
With `[Cl-].[Cl-].[Hg+2]`, the Potency in experiment [1] was 10.6 µM (active) and 1.08 µM (active) and 12.2 µM (active); in [3] it was 6.08 µM (active) and 54.5 µM (active); in [6], 21.8 µM (active) and 21.9 µM (active); in experiment [4], 19.2 µM (active) and 12.2 µM (active); in experiment [5], 3.87 µM (active) and 30.9 µM (active). Further, the Potency result in experiment [2] is “inactive”.
Consider `CCCCC#N`, for which the Potency entry in experiment [1], in experiment [2], in experiment [3], in experiment [6], in experiment [7] and in experiment [4] was “inactive” in each case. Also, the Potency result in experiment [5] and in experiment [8] was “inactive” each time.
As to `CN(C)C(=O)Nc1cccc(OC(=O)NC(C)(C)C)c1`, the Potency result in [1], in experiment [2], in [3], in experiment [9], in [4] and in experiment [5] was “inactive” each time. Also, in experiment [8], the Potency entry is “inactive”.
On to `C[CH2][Hg][S]c1ccccc1C(=O)O`, for which the Potency was 5.96 µM (active) and 1.09 µM (active) in experiment [1]; 16.8 µM (active) and 6.86 µM (active) in experiment [3]; 2.45 µM (active) and 8.41 µM (active) in experiment [6]; 1.72 µM (active) and 5.96 µM (active) in experiment [4]; 19.5 µM (active) and 15 µM (active) in experiment [5]. Besides, the Potency entry in experiment [2] is “inactive”.
As for `O=C(O)C(F)(F)C(F)(F)C(F)(F)C(F)(F)C(F)(F)C(F)(F)C(F)(F)C(F)(F)F`, the Potency result in experiment [1], in experiment [2], in [3], in [6] and in [5] was “inactive” throughout. Besides, the Potency is 6.86 µM (active) in experiment [7] and 61.1 µM (active) in experiment [4].
For the compound `C=CCN1C[C@H](C)N([C@H](c2ccc(C(=O)N(CC)CC)cc2)c2cccc(OC)c2)C[C@H]1C`, the Potency result in experiment [1], in experiment [2], in experiment [3], in experiment [10], in experiment [6] and in experiment [4] was “inactive” each time. Moreover, the Potency entry in experiment [5] and in experiment [8] was “inactive” throughout.
For the compound `O=C=NC1CCCCC1`, the Potency result in [1], in experiment [3], in experiment [9], in [7], in experiment [4] and in experiment [5] was “inactive” in each case. For the same compound, the Potency result in experiment [8] is “inactive”. In [2], the Potency was 54.6 µM (active).
Turning to `CCOc1cccc(C2(N3CCN(c4ccccc4)CC3)CCC(C)CC2)c1` (configuration not stated), the Potency entry in [1], in experiment [3], in experiment [9], in experiment [10], in experiment [6] and in experiment [7] was “inactive” in each case. The Potency result in experiment [4] and in experiment [5] was “inactive” each time.
For the compound `CC(C)(c1ccccc1)c1cc(-n2nc3ccccc3n2)c(O)c(C(C)(C)c2ccccc2)c1`, the Potency entry in experiment [1], in [2], in experiment [3], in experiment [9], in experiment [7] and in experiment [4] was “inactive” in each case. In addition, the Potency result in experiment [5] and in experiment [8] was “inactive” in each case.
Consider `Cc1ncc(C[n+]2csc(CCO)c2C)c(N)n1`, for which the Potency result in [1], in experiment [2], in [3], in experiment [6], in experiment [7] and in experiment [4] was “inactive” throughout. In addition, in experiment [5], the Potency entry is “inactive”.
On to `O=C([O-])c1ccccn1.O=C([O-])c1ccccn1.O=C([O-])c1ccccn1.[Cr+3]`, for which the Potency entry in [1], in [3], in experiment [9], in experiment [10], in [6] and in [7] was “inactive” in each case. Besides, the Potency result in [4] and in experiment [5] was “inactive” throughout.
